In PubChem BioAssay (EPA / NIEHS):
Inconclusive results are not listed. Calls of active or inactive are those of the source. How the source made its calls, unless noted: active means hit-call score of the fitted dose curve at least 0.9, where 1 is the maximum; inconclusive means response in the unintended direction; inactive means score below 0.9.

Experiments:
[1] = ATG_TCF_b_cat_CIS: Attagene CIS-FACTORIAL HepG2 Assay for human T-Cell-Factor with beta-catenin (TCF/b-cat) (AID 2282965; active means hit-call score of the fitted dose curve at least 0.9, where 1 is the maximum; inactive means score below 0.9); details: HepG2 TCF/beta-catenin cis-reporter transcription, actives raise or lower the signal
Summary of the method: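 In this cis-format system, transfected HepG2 cells report endogenous transcription factor activity. Readout after 24 h exposure is reporter transcript abundance from RT-PCR and capillary electrophoresis, analysed for gain or loss of signal versus DMSO.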

[2] = ATG_TGFb_CIS: Attagene CIS-FACTORIAL HepG2 Assay for human Transforming Growth Factor (TGF) (AID 2282967; active means hit-call score of the fitted dose curve at least 0.9, where 1 is the maximum; inactive means score below 0.9); details: HepG2 Attagene CIS TGFb reporter, mRNA transcription; actives raise or lower the signal
Summary of the method: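 Transient MRTU transfection of HepG2 (FuGene 6). Dose 24 h. TriZol RNA, oligo(dT) RT, PCR, 6-FAM primer extension, HpaI cut, CE. Bidirectional fit, DMSO = baseline.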

[3] = ATG_VDRE_CIS: Attagene CIS-FACTORIAL HepG2 Assay for human Vitamin D Receptor Element (VDRE) (AID 2282968; active means hit-call score of the fitted dose curve at least 0.9, where 1 is the maximum; inactive means score below 0.9); details: HepG2 VDRE cis-reporter transcription, actives raise or lower the signal
Summary of the method: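 RT-PCR/CE readout of reporter mRNA; HepG2, transient transfection, 24 h dosing; DMSO baseline; bidirectional analysis.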

[4] = target: Estrogen receptor (Homo sapiens) (UniProt P03372); experiment: ATG_ERa_TRANS: Attagene TRANS-FACTORIAL HepG2 Assay for human Estrogen Receptor alpha (ERa) (AID 2282970); details: HepG2 Attagene TRANS ERa GAL4 reporter, mRNA
Summary of the method: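 HepG2 cells transiently transfected with multiplexed GAL4-UAS reporter units; ERa activity read via exogenous chimeric NR-Gal4 protein. After 24 hour compound exposure, reporter mRNA measured by RT-PCR with 6-FAM labelling and capillary electrophoresis; gain-of-signal fitted relative to DMSO.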

[5] = target: Steroid hormone receptor ERR1 (Homo sapiens) (UniProt P11474); experiment: ATG_ERRa_TRANS: Attagene TRANS-FACTORIAL HepG2 Assay for human Estrogen-Related Receptor alpha (ERRa) (AID 2282971); details: HepG2 Attagene TRANS reporter, ERRa transactivation
Summary of the method: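 HepG2 cells transiently transfected with multiplexed GAL4-UAS reporter units reading chimeric ERRa-Gal4 activity; 24 h compound exposure. Reporter mRNA measured by RT-PCR, 6-FAM labelling, HpaI digest and capillary electrophoresis; gain of signal fitted versus DMSO baseline.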

[6] = target: X-box-binding protein 1 (Homo sapiens) (UniProt P17861); experiment: ATG_Xbp1_CIS: Attagene CIS-FACTORIAL HepG2 Assay for human X-box Binding Protein 1 (XBP1) (AID 2282972; active means hit-call score of the fitted dose curve at least 0.9, where 1 is the maximum; inactive means score below 0.9); details: HepG2 XBP1 cis-element reporter, Attagene multiplex; actives raise or lower the signal
Summary of the method: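 Fluorescence-labelled cDNA fragments from reporter transcripts, separated by capillary electrophoresis, give the signal. Source: HepG2 cells transfected with promoter-driven reporter units, harvested 24 h post-dose. DMSO served as reference for bidirectional curve fitting.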

[7] = ATG_M_19_TRANS: Attagene TRANS-FACTORIAL HepG2 Assay for M19 Transcription Factor (Internal Marker) (AID 2282974); details: HepG2 Attagene TRANS-FACTORIAL M19 internal marker reporter
Summary of the method: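 Measured here: internal-marker reporter transcript from HepG2 cells transfected with MRTUs, harvested at 24 h. cDNA PCR products were 6-FAM labelled by primer extension, cut with HpaI for 2 h at 37 C, and resolved by CE.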

[8] = target: Glucocorticoid receptor (Homo sapiens) (UniProt P04150); experiment: ATG_GR_TRANS: Attagene TRANS-FACTORIAL HepG2 Assay for human Glucocorticoid Receptor (GR) (AID 2282978); details: HepG2 Attagene TRANS GR reporter, mRNA transcription;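 further: activators score as hits since higher reporter transcript over DMSO is fitted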
Summary of the method: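 Measurement of GAL4-UAS-driven reporter mRNA in human HepG2 liver cells 24 h post-dosing, using RT-PCR with fluorescent labelling and capillary electrophoresis; the transfected constructs report exogenous NR-GAL4 chimera activity, fitted upward against DMSO.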

[9] = target: Bile acid receptor (Homo sapiens) (UniProt Q96RI1); experiment: ATG_FXR_TRANS: Attagene TRANS-FACTORIAL HepG2 Assay for Farnesoid X Receptor (FXR) (AID 2282979); details: HepG2 Attagene TRANS FXR-GAL4 reporter transcription;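 further: hits raise reporter mRNA above DMSO so AC50 marks FXR activation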
Summary of the method: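 HepG2 cells transiently transfected with reporter constructs in which a chimeric FXR-GAL4 protein drives a GAL4-UAS reporter; 24 h compound exposure. Reporter mRNA measured by RT-PCR, FAM labelling, HpaI digestion and capillary electrophoresis; gain-of-signal versus DMSO.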

[10] = target: Oxysterols receptor LXR-alpha (Homo sapiens) (UniProt Q13133); experiment: ATG_LXRa_TRANS: Attagene TRANS-FACTORIAL HepG2 Assay for human Liver X Receptor alpha (LXRa) (AID 2282980); details: HepG2 Attagene TRANS reporter, LXRa transactivation
Summary of the method: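 HepG2 cells were transiently transfected with multiplexed reporter units driven by chimeric LXRa–GAL4 fusion proteins, then dosed for 24 h. Reporter mRNA was quantified by RT-PCR, fluorescent labelling and capillary electrophoresis; gain of signal fitted against DMSO baseline.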

[11] = ATG_M_32_TRANS: Attagene TRANS-FACTORIAL HepG2 Assay for M32 Transcription Factor (Internal Marker) (AID 2282984); details: HepG2 Attagene TRANS M32 internal marker reporter
Summary of the method: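 Human hepatoma HepG2, transient MRTU transfection, 24 h treatment. RNA → RT-PCR → fluorescent primer extension → HpaI digest (2 h, 37 C) → CE. Positive-direction fit vs DMSO.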

[12] = target: Nuclear receptor subfamily 4 group A member 2 (Homo sapiens) (UniProt P43354); experiment: ATG_NURR1_TRANS: Attagene TRANS-FACTORIAL HepG2 Assay for human Nuclear Receptor Related Protein 1 (NURR1) (AID 2282985); details: HepG2 Attagene TRANS reporter, mRNA readout
Summary of the method: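 After 24 h chemical dosing, total RNA from transiently transfected HepG2 cells was reverse-transcribed and reporter cDNA PCR-amplified, FAM-labelled and analysed by capillary electrophoresis. Activity fitted in positive direction, DMSO as negative control.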

[13] = target: Transcriptional activator Myb (Homo sapiens) (UniProt P10242); experiment: ATG_Myb_CIS: Attagene CIS-FACTORIAL HepG2 Assay for human Myeloblastosis (Myb) Proto-Oncogene Transcription Factor (AID 2282986; active means hit-call score of the fitted dose curve at least 0.9, where 1 is the maximum; inactive means score below 0.9); details: HepG2 Attagene CIS-FACTORIAL Myb reporter transcription; actives raise or lower the signal
Summary of the method: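 Fluorescence signals from capillary electrophoresis of RT-PCR-amplified reporter cDNA give the read-out. Cells: HepG2 transfected with multiple cis-regulated reporter units. Exposure lasts 24 hours; DMSO defines baseline for gain or loss of signal.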

[14] = target: Oxysterols receptor LXR-beta (Homo sapiens) (UniProt P55055); experiment: ATG_LXRb_TRANS: Attagene TRANS-FACTORIAL HepG2 Assay for human Liver X Receptor beta (LXRb) (AID 2282981); details: HepG2 Attagene TRANS GAL4-LXRb reporter, mRNA
Summary of the method: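 In this TRANS format, exogenous chimeric NR-Gal4 protein activity, not endogenous factors, drives reporter expression in transfected human HepG2 cells. Exposure lasted 24 h; reporter mRNA was read by fluorescent capillary electrophoresis.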

[15] = ATG_GAL4_TRANS: Attagene TRANS-FACTORIAL HepG2 Assay for GAL4 (Internal Marker) (AID 2282976); details: HepG2 Attagene TRANS GAL4 internal marker reporter
Summary of the method: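 HepG2 cells transiently transfected with multiplexed GAL4-UAS reporter constructs were dosed for 24 h. Reporter mRNA was measured by RT-PCR, 6-FAM primer extension, HpaI digestion and capillary electrophoresis, and gain of signal was fitted relative to DMSO.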

[16] = target: Hepatocyte nuclear factor 4-alpha (Homo sapiens) (UniProt P41235); experiment: ATG_HNF4a_TRANS: Attagene TRANS-FACTORIAL HepG2 Assay for human Hepatocyte Nuclear Factor 4 alpha (HNF4a) (AID 2282982); details: HepG2 HNF4a transactivation reporter, mRNA readout
Summary of the method: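 Cells used were human HepG2, transiently carrying GAL4-UAS reporter units read out against exogenous NR-GAL4 chimeras. Reporter transcript levels after 24 h dosing were quantified by fluorescent RT-PCR and capillary electrophoresis.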

[17] = ATG_M_06_TRANS: Attagene TRANS-FACTORIAL HepG2 Assay for M06 Transcription Factor (Internal Marker) (AID 2282983); details: HepG2 Attagene TRANS M06 internal marker reporter
Summary of the method: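 HepG2 cells transiently transfected with multiplexed GAL4-UAS reporter transcription units; after 24 h compound exposure, reporter mRNA measured by RT-PCR, FAM-labelled primer extension, HpaI digestion and capillary electrophoresis. Gain-of-signal fitted versus DMSO baseline; background control readout.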

[18] = target: Estrogen-related receptor gamma (Homo sapiens) (UniProt P62508); experiment: ATG_ERRg_TRANS: Attagene TRANS-FACTORIAL HepG2 Assay for human Estrogen-Related Receptor gamma (ERRg) (AID 2282977); details: HepG2 Attagene TRANS reporter, ERRg transactivation;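 further: hits increase reporter signal over DMSO so potencies reflect activators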
Summary of the method: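 Transfect HepG2 with multiple GAL4-UAS reporter transcription units; dose chemicals 24 h; isolate RNA, reverse-transcribe with oligo(dT), PCR-amplify, label with 6-FAM, digest with HpaI; size fragments by capillary electrophoresis. DMSO serves as negative control.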

[19] = target: Nuclear receptor subfamily 1 group I member 3 (Homo sapiens) (UniProt Q14994); experiment: ATG_CAR_TRANS: Attagene TRANS-FACTORIAL HepG2 Assay for human Constitutive Androstane Receptor (CAR) (AID 2282969); details: HepG2 Attagene TRANS-FACTORIAL CAR reporter;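 further: activators raise reporter mRNA above DMSO so AC50 marks induction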
Summary of the method: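 HepG2 cells transiently transfected with multiplexed GAL4-UAS reporter units expressing chimeric NR-Gal4 proteins; compound exposure 24 h. Reporter mRNA measured by RT-PCR, 6-FAM labelling, HpaI digestion and capillary electrophoresis; gain-of-signal fitted against DMSO baseline.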

Measured: AC50

Chain of Nuclear receptor subfamily 4 group A member 2 (Homo sapiens) (P43354 whole entry, looked up): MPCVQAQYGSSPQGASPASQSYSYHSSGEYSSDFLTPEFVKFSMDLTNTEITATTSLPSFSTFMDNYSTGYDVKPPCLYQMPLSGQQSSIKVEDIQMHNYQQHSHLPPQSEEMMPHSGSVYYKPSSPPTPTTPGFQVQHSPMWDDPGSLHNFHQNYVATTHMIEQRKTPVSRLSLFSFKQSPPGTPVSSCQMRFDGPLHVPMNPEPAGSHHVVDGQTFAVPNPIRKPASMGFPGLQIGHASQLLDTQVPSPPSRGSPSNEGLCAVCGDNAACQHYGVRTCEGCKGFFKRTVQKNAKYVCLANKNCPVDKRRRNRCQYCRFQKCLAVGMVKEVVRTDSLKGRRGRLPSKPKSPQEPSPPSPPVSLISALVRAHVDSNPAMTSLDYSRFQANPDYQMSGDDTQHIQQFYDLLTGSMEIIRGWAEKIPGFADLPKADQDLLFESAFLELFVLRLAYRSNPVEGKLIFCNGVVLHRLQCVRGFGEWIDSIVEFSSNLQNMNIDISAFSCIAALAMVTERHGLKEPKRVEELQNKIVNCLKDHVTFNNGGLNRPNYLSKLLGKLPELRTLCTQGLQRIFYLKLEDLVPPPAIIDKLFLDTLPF
Chain of Oxysterols receptor LXR-beta (Homo sapiens) (P55055 whole entry, looked up, the tested form may be a part): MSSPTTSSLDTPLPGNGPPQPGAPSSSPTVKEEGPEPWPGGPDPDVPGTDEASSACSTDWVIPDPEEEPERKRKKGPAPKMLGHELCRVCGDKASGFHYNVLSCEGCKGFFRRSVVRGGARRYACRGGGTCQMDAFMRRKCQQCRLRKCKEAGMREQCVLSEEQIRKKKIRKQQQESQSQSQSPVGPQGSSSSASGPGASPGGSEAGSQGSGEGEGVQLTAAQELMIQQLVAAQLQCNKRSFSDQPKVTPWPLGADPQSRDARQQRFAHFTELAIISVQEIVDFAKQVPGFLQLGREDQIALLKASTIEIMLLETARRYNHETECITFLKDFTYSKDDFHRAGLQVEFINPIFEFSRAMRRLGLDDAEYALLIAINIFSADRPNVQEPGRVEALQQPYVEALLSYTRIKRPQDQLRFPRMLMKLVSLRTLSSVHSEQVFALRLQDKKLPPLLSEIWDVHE
Chain of Transcriptional activator Myb (Homo sapiens) (P10242 whole entry, looked up): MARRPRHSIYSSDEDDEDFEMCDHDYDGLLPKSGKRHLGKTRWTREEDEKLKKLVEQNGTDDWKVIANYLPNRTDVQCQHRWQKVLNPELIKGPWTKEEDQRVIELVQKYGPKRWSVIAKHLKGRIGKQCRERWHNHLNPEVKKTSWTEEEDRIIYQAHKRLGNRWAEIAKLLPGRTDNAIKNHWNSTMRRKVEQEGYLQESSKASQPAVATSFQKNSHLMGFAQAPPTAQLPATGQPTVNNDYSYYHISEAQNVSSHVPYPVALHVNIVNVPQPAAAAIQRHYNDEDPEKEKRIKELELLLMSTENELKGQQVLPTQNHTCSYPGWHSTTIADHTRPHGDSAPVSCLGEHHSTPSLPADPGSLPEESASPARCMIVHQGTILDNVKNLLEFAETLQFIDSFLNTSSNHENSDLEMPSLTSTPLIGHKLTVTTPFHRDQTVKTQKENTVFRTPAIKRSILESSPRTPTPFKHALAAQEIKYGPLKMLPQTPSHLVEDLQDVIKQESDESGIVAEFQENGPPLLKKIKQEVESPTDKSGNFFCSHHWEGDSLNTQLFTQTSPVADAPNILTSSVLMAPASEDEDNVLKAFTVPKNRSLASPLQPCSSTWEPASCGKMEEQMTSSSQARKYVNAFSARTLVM
Chain of Hepatocyte nuclear factor 4-alpha (Homo sapiens) (P41235 whole entry, looked up, the tested form may be a part): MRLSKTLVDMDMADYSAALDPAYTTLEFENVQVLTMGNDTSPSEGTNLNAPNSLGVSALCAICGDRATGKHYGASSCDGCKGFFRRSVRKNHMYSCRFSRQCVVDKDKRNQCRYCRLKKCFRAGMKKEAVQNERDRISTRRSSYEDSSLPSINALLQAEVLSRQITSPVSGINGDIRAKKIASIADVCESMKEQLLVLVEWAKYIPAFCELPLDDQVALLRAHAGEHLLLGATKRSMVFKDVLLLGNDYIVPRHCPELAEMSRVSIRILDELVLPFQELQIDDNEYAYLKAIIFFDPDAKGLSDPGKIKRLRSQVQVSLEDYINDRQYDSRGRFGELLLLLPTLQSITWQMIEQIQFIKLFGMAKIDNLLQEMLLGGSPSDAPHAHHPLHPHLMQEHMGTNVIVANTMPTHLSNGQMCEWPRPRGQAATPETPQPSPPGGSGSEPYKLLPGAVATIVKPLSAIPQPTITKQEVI
Chain of Glucocorticoid receptor (Homo sapiens) (P04150 whole entry, looked up, the tested form may be a part): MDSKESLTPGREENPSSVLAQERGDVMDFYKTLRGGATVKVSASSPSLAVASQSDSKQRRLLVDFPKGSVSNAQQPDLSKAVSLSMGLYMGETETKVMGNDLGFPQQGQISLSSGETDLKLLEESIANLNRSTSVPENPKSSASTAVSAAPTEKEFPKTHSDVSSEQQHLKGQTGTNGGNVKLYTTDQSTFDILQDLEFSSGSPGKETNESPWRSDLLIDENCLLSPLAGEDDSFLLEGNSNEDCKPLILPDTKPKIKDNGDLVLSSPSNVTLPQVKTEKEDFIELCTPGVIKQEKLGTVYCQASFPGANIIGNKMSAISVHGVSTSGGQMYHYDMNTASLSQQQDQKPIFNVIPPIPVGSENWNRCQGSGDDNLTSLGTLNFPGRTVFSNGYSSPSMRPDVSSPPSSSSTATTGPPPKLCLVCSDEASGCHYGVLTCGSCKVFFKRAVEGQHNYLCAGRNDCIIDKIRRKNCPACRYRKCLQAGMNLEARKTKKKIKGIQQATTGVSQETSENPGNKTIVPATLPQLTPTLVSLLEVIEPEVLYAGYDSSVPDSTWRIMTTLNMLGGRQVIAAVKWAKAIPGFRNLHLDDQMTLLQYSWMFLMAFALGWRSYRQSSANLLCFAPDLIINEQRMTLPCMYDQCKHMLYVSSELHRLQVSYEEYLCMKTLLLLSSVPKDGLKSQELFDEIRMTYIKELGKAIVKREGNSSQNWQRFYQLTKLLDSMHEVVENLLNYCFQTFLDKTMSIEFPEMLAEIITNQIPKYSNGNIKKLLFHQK
Chain of X-box-binding protein 1 (Homo sapiens) (P17861 whole entry, looked up, the tested form may be a part): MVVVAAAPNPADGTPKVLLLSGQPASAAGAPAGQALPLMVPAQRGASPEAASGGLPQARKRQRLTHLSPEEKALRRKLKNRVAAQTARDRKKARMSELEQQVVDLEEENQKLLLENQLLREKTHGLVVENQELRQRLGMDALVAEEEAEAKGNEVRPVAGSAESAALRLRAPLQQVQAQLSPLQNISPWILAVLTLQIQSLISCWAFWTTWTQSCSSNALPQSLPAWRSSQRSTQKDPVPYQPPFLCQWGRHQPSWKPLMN
Chain of Estrogen receptor (Homo sapiens) (P03372 whole entry, looked up, the tested form may be a part): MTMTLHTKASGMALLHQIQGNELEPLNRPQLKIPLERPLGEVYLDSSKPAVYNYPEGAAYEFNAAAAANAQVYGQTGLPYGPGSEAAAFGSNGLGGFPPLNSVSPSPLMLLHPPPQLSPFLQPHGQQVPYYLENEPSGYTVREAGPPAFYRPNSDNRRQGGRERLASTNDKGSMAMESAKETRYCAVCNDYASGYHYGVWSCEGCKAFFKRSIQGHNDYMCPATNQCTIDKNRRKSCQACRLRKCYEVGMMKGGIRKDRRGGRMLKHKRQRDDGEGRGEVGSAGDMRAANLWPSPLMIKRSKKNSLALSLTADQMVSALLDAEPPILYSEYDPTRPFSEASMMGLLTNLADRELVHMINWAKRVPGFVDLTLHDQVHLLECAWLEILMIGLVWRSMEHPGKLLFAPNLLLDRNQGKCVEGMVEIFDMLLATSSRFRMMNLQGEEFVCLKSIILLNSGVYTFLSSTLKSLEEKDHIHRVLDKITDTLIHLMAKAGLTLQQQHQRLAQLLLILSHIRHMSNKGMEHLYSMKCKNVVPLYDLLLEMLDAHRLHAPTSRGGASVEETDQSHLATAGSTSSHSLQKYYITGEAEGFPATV
Chain of Steroid hormone receptor ERR1 (Homo sapiens) (P11474 whole entry, looked up, the tested form may be a part): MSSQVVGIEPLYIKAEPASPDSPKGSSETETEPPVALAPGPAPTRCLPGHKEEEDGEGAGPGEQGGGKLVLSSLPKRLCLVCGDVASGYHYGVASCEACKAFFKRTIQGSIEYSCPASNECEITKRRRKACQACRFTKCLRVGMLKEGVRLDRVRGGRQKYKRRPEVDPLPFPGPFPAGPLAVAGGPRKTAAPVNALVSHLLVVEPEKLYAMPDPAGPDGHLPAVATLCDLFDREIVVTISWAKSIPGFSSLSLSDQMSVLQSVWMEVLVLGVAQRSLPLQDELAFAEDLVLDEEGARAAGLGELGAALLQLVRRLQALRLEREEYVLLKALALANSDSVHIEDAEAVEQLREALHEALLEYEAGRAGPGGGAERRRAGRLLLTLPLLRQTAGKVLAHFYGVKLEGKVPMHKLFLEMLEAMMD
Chain of Oxysterols receptor LXR-alpha (Homo sapiens) (Q13133 whole entry, looked up, the tested form may be a part): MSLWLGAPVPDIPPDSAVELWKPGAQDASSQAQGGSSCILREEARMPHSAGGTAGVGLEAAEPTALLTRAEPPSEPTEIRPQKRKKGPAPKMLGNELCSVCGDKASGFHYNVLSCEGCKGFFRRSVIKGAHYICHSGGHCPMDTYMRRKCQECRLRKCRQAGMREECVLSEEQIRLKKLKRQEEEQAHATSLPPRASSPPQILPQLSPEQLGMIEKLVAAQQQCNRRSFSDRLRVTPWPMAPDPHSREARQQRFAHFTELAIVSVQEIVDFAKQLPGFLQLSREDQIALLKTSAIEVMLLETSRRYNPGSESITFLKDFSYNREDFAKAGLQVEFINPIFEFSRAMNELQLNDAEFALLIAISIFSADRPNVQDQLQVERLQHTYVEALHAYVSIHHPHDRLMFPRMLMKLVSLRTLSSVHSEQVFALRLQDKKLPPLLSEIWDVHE

NC(=O)C(F)(F)C(F)(F)C(F)(F)C(F)(F)C(F)(F)C(F)(F)C(F)(F)F
active: [4] 9.95 µM
not listed: [14] | [15] | [16] | [17] | [18] | [19]
inactive: all other assays above

OCC(F)(F)C(F)(F)C(F)(F)C(F)(F)C(F)(F)C(F)(F)CO
inactive: [1] | [2] | [3] | [6] | [7] | [8] | [9] | [10] | [14] | [11]

O=C(Cl)C(F)(F)C(F)(F)C(F)(F)C(F)(F)C(F)(F)C(F)(F)F
not listed: [4] | [7] | [11] | [12] | [18] | [19]
inactive: all other assays above

NC(=O)C(F)(F)C(F)(F)C(F)(F)F
not listed: [4] | [5] | [7] | [10] | [11] | [15] | [17] | [19]
inactive: all other assays above

Nc1cccnc1N
inactive: [1] | [2] | [3] | [19] | [7] | [15] | [9] | [13]

OC(O)C(F)(F)C(F)(F)F
inactive: [1] | [2] | [3] | [4] | [5] | [15] | [8] | [9] | [17] | [13]

C[Si](Cl)(Cl)CCC(F)(F)C(F)(F)C(F)(F)C(F)(F)C(F)(F)C(F)(F)F
not listed: [6] | [7] | [11] | [13] | [18] | [19]
inactive: all other assays above

CNS(=O)(=O)C(F)(F)C(F)(F)C(F)(F)C(F)(F)C(F)(F)C(F)(F)C(F)(F)C(F)(F)F
not listed: [2] | [4] | [6] | [8] | [15] | [17] | [19]
inactive: all other assays above
